# PubChem BioAssay (NCATS)
# Results filed as inconclusive are left out. A call without a number means that no potency is given here. Activity calls are given as the source filed them. Unless noted, the call rests on the fitted dose curve. Bridge positions count the residues as written; N and C are the ends. Square brackets hold non-standard residues; d marks the D form. Peptide text beside a SMILES is read from it. Orn = NCCC[CH](N)C(=O)O; Mpa = O=C(O)CCS
# Columns and labels:
# [1] = Primary qHTS for inhibitors of SARS-S pseudo-typed particle cell entry (AID 1479145); settings: outcome: dose series up to 57.1 µM unless noted; further: nearly all actives have a fitted effect of over 45% in size; further: potency means the concentration at half of the fitted maximal effect
# [2] = Primary qHTS for Huh7 cytotoxicity: counterscreen for inhibitors of MERS-S pseudotyped particle cell entry (AID 1479147); settings: outcome: dose series up to 57.1 µM unless noted
# [3] = Primary qHTS for inhibitors of MERS-S pseudo-typed particle cell entry (AID 1479149); settings: outcome: dose series up to 57.1 µM unless noted; further: nearly all actives have a fitted effect of over 60% in size
# [4] = Primary qHTS for Vero E6 cytotoxicity: counterscreen for inhibitors of SARS-S pseudo-typed particle cell entry (AID 1479150); settings: outcome: dose series up to 57.1 µM unless noted
# [5] = Cytotoxicity counterscreen for inhibitors of SARS-CoV-2 cell entry (AID 1645845); settings: outcome: dose series up to 57.1 µM unless noted; further: nearly all actives have a fitted effect of over 50% in size
# Summary of the method: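 After a 15 min room-temperature ATPLite 1step step, luminescence reflected ATP remaining in HEK293-ACE2 cells exposed to compound for 1 h plus 48 h at 37 C, with percent activity set by cell and no-cell controls.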
# [6] = target: Glutathione peroxidase 1 (Homo sapiens) (UniProt P07203); assay: Primary qHTS Assay for Inhibitors of Recombinant Selenoprotein Glutathione Peroxidase 1 (GPX1) (AID 1845191; active means well fitted inhibition curve with a large enough effect; further: nearly all actives have a fitted effect of over 65% in size)
# Summary of the method: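 GPX1 10 nM, GR 100 nM, GSH 1 mM, NADPH 0.5 mM, CHP 0.5 mM (final). 30-min cpd preincubation, RT. Ex340/Em450 read t=0, t=15 min.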
# [7] = target: Phospholipid hydroperoxide glutathione peroxidase GPX4 (Homo sapiens) (UniProt P36969); assay: Primary qHTS Assay for Inhibitors of Recombinant Selenoprotein Glutathione Peroxidase 4 (GPX4) (AID 1845192; active means well fitted inhibition curve with a large enough effect; further: nearly all actives have a fitted effect of over 65% in size; further: potency means the concentration at half of the fitted maximal effect)
# Summary of the method: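 qHTS, GR-coupled: GPX4 200 nM + cpd 30 min RT → GSH 1 mM, NADPH 0.5 mM, GR 100 nM → CHP 0.5 mM start; fluor 340/450 at t0 and t15 min; no-enzyme wells as control.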
# Chain of Glutathione peroxidase 1 (Homo sapiens) (P07203 whole entry, looked up): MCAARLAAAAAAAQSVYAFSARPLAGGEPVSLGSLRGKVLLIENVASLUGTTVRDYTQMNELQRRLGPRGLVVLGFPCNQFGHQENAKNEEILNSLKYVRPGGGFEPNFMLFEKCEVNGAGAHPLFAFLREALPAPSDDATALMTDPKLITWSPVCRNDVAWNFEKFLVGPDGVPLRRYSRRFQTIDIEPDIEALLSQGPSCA
# Chain of Phospholipid hydroperoxide glutathione peroxidase GPX4 (Homo sapiens) (P36969 whole entry, looked up): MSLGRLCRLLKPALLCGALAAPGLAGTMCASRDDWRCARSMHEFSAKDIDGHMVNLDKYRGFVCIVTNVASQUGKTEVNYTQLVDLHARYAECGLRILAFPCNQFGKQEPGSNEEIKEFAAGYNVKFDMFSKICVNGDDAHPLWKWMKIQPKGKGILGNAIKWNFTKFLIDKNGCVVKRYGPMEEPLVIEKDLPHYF
smiles,measurement,setting,value
O1[As]2O[As]1O2,Potency,[1],inactive
same,Potency,[2],inactive
same,Potency,[3],inactive
same,Potency,[4],inactive
same,Potency,[5],inactive
same,Potency,[6],inactive
same,Potency,[7],inactive
CCCCCCCCCCCCCCCC(=O)OC1CCCn2c1nc(C)c(CCN1CCC(c3noc4cc(F)ccc34)CC1)c2=O (configuration not stated),Potency,[1],inactive
same,Potency,[2],inactive
same,Potency,[3],inactive
same,Potency,[4],inactive
same,Potency,[5],inactive
CCC(=O)NC[C@@H]1C[C@H]1c1cccc2c1CCO2,Potency,[1],inactive
same,Potency,[2],inactive
same,Potency,[3],inactive
same,Potency,[4],inactive
same,Potency,[5],inactive
CCOC(=O)C=C(C)C=CC[C@@H](C)CCCC(C)C,Potency,[1],inactive
same,Potency,[2],inactive
same,Potency,[3],inactive
same,Potency,[4],inactive
same,Potency,[5],inactive
same,Potency,[6],inactive
same,Potency,[7],inactive
C[C@]12C[C@@H]3S[C@H]3C[C@@H]1CC[C@H]1[C@H]3CC[C@@H](O)[C@@]3(C)CC[C@@H]12,Potency,[1],inactive
same,Potency,[2],inactive
same,Potency,[3],inactive
same,Potency,[4],inactive
same,Potency,[5],inactive
CCCCN=C(N)NC(=N)N,outcome,[1],inactive [setting not given]
same,outcome,[2],inactive [setting not given]
same,outcome,[3],inactive [setting not given]
same,outcome,[4],inactive [setting not given]
same,outcome,[5],inactive [setting not given]
COCC(=O)Nc1cc(Sc2ccccc2)ccc1N=C(NC(=O)OC)NC(=O)OC,Potency,[1],inactive
same,Potency,[2],inactive
same,Potency,[3],inactive
same,Potency,[4],inactive
C=CC[N@@+]12CC[C@]34c5ccccc5N5/C=C6\C7N(/C=C(\C53)[C@@H](C[C@@H]41)/C(=C/CO)C2)c1ccccc1[C@@]71CC[N@@+]2(CC=C)C/C(=C\CO)[C@@H]6C[C@@H]12 (some centres not stated),Potency,[1],inactive
same,Potency,[2],inactive
same,Potency,[3],inactive
same,Potency,[4],inactive
same,Potency,[5],inactive
CCCCCCCCCCCCCCCCCCCCCC(=O)Nc1ccn([C@@H]2O[C@H](CO)[C@@H](O)[C@@H]2O)c(=O)n1,Potency,[1],inactive
same,Potency,[2],inactive
same,Potency,[3],inactive
same,Potency,[4],inactive
same,Potency,[5],inactive
C[N+]1(C)C2CC[C@H]1CC(OC(=O)C(O)c1ccccc1)C2 (some centres not stated),Potency,[1],inactive
same,Potency,[2],inactive
same,Potency,[3],inactive
same,Potency,[4],inactive
Cc1cc(/C=C/C#N)cc(C)c1Nc1ccnc(Nc2ccc(C#N)cc2)n1,Potency,[1],22.4 µM (active)
O=C(OCCN(CCO)CCO)c1ccccc1O,Potency,[1],inactive
same,Potency,[2],inactive
same,Potency,[3],inactive
same,Potency,[4],inactive
same,Potency,[5],inactive
C[C@H](NCCc1ccc(O)cc1)[C@H](O)c1ccc(O)cc1,Potency,[1],inactive
same,Potency,[2],inactive
same,Potency,[3],inactive
same,Potency,[4],inactive
CC(Cc1ccc2c(c1)OCO2)NCC(O)c1ccc(O)c(O)c1 (configuration not stated),Potency,[1],inactive
same,Potency,[2],inactive
same,Potency,[3],inactive
same,Potency,[4],inactive
same,Potency,[5],inactive
same,Potency,[6],inactive
same,Potency,[7],15.8 µM (active)
CC(C)(C)c1ccc(CN2CCN(C(c3ccccc3)c3ccc(Cl)cc3)CC2)cc1 (configuration not stated),Potency,[1],inactive
same,Potency,[2],inactive
same,Potency,[3],inactive
same,Potency,[4],inactive
COc1ccc(CCNCC(O)COc2cccc(C)c2)cc1OC (configuration not stated),Potency,[1],inactive
same,Potency,[2],inactive
same,Potency,[3],inactive
same,Potency,[4],inactive
same,Potency,[5],inactive
COc1ccc(/C=C/C(=O)OCCC(C)C)cc1,Potency,[1],inactive
same,Potency,[2],inactive
same,Potency,[3],inactive
same,Potency,[4],inactive
same,Potency,[5],inactive
NCCNc1ccc(NCCN)c2c1C(=O)c1ccncc1C2=O,Potency,[1],11.2 µM (active)
same,Potency,[2],inactive
same,Potency,[3],inactive
same,Potency,[4],inactive
CCOc1ccc(CC2NC(=O)CCSSCC(C(=O)N3CCCC3C(=O)NC(CCCN)C(=O)NCC(N)=O)NC(=O)C(CC(N)=O)NC(=O)C(C(C)O)NC(=O)C(C(C)CC)NC2=O)cc1 (configuration not stated) ([Mpa]Y(Et)ITNCP[Orn]G-NH2; disulfide 1-6; configuration not given here),Potency,[1],inactive
same,Potency,[2],inactive
same,Potency,[3],inactive
same,Potency,[4],inactive
same,Potency,[5],inactive
C[N+](C)(C)C1CCC(CC2CCC([N+](C)(C)C)CC2)CC1 (configuration not stated),Potency,[1],inactive
same,Potency,[2],inactive
same,Potency,[3],inactive
same,Potency,[4],inactive
O=C([O-])C[O-].[Pt+2],Potency,[1],inactive
same,Potency,[2],inactive
same,Potency,[3],inactive
same,Potency,[4],inactive
COC(F)(F)C(Cl)Cl,Potency,[1],inactive
same,Potency,[2],inactive
same,Potency,[3],inactive
same,Potency,[4],inactive
Cc1ncc([N+](=O)[O-])n1CCOC(=O)c1ccccc1,Potency,[1],inactive
same,Potency,[2],inactive
same,Potency,[3],inactive
same,Potency,[4],inactive
CC(C)=C/C(C)=N\Nc1nncc2ccccc12,Potency,[1],inactive
same,Potency,[2],inactive
same,Potency,[3],inactive
NS(=O)(=O)c1ccc(-n2nc(C(F)(F)F)cc2-c2ccc(F)cc2)cc1,Potency,[1],inactive
same,Potency,[2],inactive
same,Potency,[3],inactive
same,Potency,[4],inactive
CC1=CC(O)CC(C)(C)C1/C=C/C(C)=C/C=C/C(C)=C/C=C/C=C(C)/C=C/C=C(C)/C=C/C1=C(C)CC(O)CC1(C)C (configuration not stated),Potency,[1],inactive
same,Potency,[2],inactive
same,Potency,[3],inactive
same,Potency,[4],inactive
same,Potency,[5],inactive
C[C@H]1O[C@]2(CS1)CN1CCC2CC1,Potency,[1],inactive
same,Potency,[2],inactive
same,Potency,[3],inactive
same,Potency,[4],inactive
C/C1=C/C[C@@H](/C(C)=C/c2csc(C)n2)OC(=O)C[C@H](O)C(C)(C)C(=O)[C@H](C)[C@@H](O)[C@@H](C)CCC1,Potency,[5],inactive
same,Potency,[6],inactive
same,Potency,[7],inactive
O=S(=O)(O)CCCS(=O)(=O)O,Potency,[1],inactive
same,Potency,[2],inactive
same,Potency,[3],inactive
same,Potency,[4],inactive
CC(C)CN(C[C@@H](O)[C@H](Cc1ccccc1)NC(=O)O[C@H]1CCOC1)S(=O)(=O)c1ccc(N)cc1,Potency,[1],inactive
same,Potency,[2],inactive
same,Potency,[3],inactive
same,Potency,[4],inactive
CCC(=O)Oc1ccc2c(c1)CC[C@@H]1[C@H]2CC[C@]2(C)[C@@H](OC(=O)CC)CC[C@@H]12,Potency,[1],inactive
same,Potency,[2],inactive
same,Potency,[3],inactive
same,Potency,[4],inactive
CCOC(=O)[C@H](CCc1ccccc1)N[C@H](C)C(=O)N1C2CCCCC2C[C@H]1C(=O)O (some centres not stated),Potency,[1],inactive
same,Potency,[2],inactive
same,Potency,[3],inactive
same,Potency,[4],inactive
O=C(Cc1cccs1)NC1C(=O)N2C(C(=O)[O-])=C(C[n+]3ccccc3)CSC12 (configuration not stated),Potency,[1],inactive
same,Potency,[2],inactive
same,Potency,[3],inactive
same,Potency,[4],inactive
CC[C@H]1OC(=O)C[C@@H](OC(C)=O)[C@H](C)[C@@H](O[C@@H]2O[C@H](C)[C@@H](O[C@H]3C[C@@](C)(O)[C@@H](OC(=O)CC(C)C)[C@H](C)O3)[C@H](N(C)C)[C@H]2O)[C@@H](CC=O)C[C@@H](C)C(=O)/C=C/C(C)=C/[C@@H]1CO[C@@H]1O[C@H](C)[C@@H](O)[C@@H](OC)[C@H]1OC,Potency,[1],inactive
same,Potency,[2],inactive
same,Potency,[3],inactive
same,Potency,[4],inactive
same,Potency,[5],inactive
